Reference: PubChem BioAssay (NCI)
Several values for one entry are separate records, joined by “and”; a condition that tells them apart may be missing. Equal entries are not always repeated. This is part of a sample that, as a whole, favours compounds with a hit. Of some 83,000 tested, about 20% had one in any assay.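 Note: values are percent growth. 100 is the growth of untreated cells, values between 100 and 0 indicate rising inhibition; between -100 and 0 indicates cell death.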 Activity calls are given as the source filed them. How the source made its calls: active means growth percent below 10; inactive means the rest.

Columns and labels:
Experiment in all cases: NCI-60 one-dose screen, 48 h (100 = growth as untreated, 0 = no growth, -100 = all killed)
Conditions in all cases: 10 µM unless noted
HCT-15 colon = test system: HCT-15 colon
HT29 colon = test system: HT29 colon
SNB-75 CNS = test system: SNB-75 CNS
SNB-19 CNS = test system: SNB-19 CNS
U251 CNS = test system: U251 CNS
PC-3 prostate = test system: PC-3 prostate
SK-MEL-5 melanoma = test system: SK-MEL-5 melanoma
UACC-62 melanoma = test system: UACC-62 melanoma
LOX IMVI melanoma = test system: LOX IMVI melanoma
SK-MEL-28 melanoma = test system: SK-MEL-28 melanoma
SK-MEL-2 melanoma = test system: SK-MEL-2 melanoma
EKVX NSCLC = test system: EKVX NSCLC
SN12C renal = test system: SN12C renal
UO-31 renal = test system: UO-31 renal
TK-10 renal = test system: TK-10 renal
ACHN renal = test system: ACHN renal
CAKI-1 renal = test system: CAKI-1 renal
A498 renal = test system: A498 renal
CCRF-CEM leukemia = test system: CCRF-CEM leukemia
MOLT-4 leukemia = test system: MOLT-4 leukemia

Row | Structure (SMILES) | growth (HCT-15 colon) | growth (HT29 colon) | growth (SNB-75 CNS) | growth (SNB-19 CNS) | growth (U251 CNS) | growth (PC-3 prostate) | growth (SK-MEL-5 melanoma) | growth (UACC-62 melanoma) | growth (LOX IMVI melanoma) | growth (SK-MEL-28 melanoma) | growth (SK-MEL-2 melanoma) | growth (EKVX NSCLC) | growth (SN12C renal) | growth (UO-31 renal) | growth (TK-10 renal) | growth (ACHN renal) | growth (CAKI-1 renal) | growth (A498 renal) | growth (CCRF-CEM leukemia) | growth (MOLT-4 leukemia)
1 | O=S1(=O)CC(Br)C(Br)C1 (centres undefined) | 49.1% (inactive) and 61.1% (inactive) | 27.7% (inactive) and 79% (inactive) | 100% (inactive) and 88.8% (inactive) | 98.7% (inactive) and 97.2% (inactive) | 98% (inactive) and 97% (inactive) | 86.3% (inactive) and 92.6% (inactive) | 93.2% (inactive) and 99.2% (inactive) | 86.5% (inactive) and 93.4% (inactive) | 81.3% (inactive) and 38.4% (inactive) | 80.8% (inactive) and 106% (inactive) | 82.4% (inactive) and 83.3% (inactive) | 93.9% (inactive) | 93.2% (inactive) and 88.3% (inactive) | 64.9% (inactive) and 77% (inactive) | 40% (inactive) and 63.8% (inactive) | 42.2% (inactive) and 69.8% (inactive) | 45.1% (inactive) and 65.5% (inactive) | 112% (inactive) | 33.7% (inactive) | 61.3% (inactive) and 68.6% (inactive)
2 | CNC(=O)c1cc(Oc2ccc(NC(=O)Nc3ccc(Cl)c(C(F)(F)F)c3)cc2)ccn1 | 1.74% (active) and 5.49% (active) | -3.38% (active) and 9.81% (active) | -38.9% (active) and 21.8% (inactive) | 13.3% (inactive) and 20.6% (inactive) | 1.89% (active) and 0.072% (active) | 11.6% (inactive) and -9.74% (active) | -73.1% (active) and -56.6% (active) | -49.4% (active) and -25.5% (active) | -14.6% (active) and -55.1% (active) | -15.7% (active) and -26.7% (active) | -42.9% (active) | 4.85% (active) and -2.85% (active) | 6.54% (active) and -7.24% (active) | -28.5% (active) and -81.1% (active) | -11.8% (active) and 25.8% (inactive) | 5.96% (active) and 0% (active) | 7.37% (active) and -32.6% (active) | -73.7% (active) and -21.1% (active) | 12% (inactive) and 18.6% (inactive) | -1.28% (active) and 25.8% (inactive)
3 | O=C(CCl)c1ccc2c(c1)Nc1ccccc1S2 | 85.1% (inactive) and 21.2% (inactive) | 101% (inactive) and 95.6% (inactive) | 88.6% (inactive) and 102% (inactive) | 99.7% (inactive) and 98% (inactive) | 98% (inactive) and 92% (inactive) | 92.8% (inactive) and 104% (inactive) | 94.1% (inactive) and 99.5% (inactive) | 87.5% (inactive) | 79.1% (inactive) and 48.2% (inactive) | 106% (inactive) and 115% (inactive) | 80.5% (inactive) and 72.5% (inactive) | 98.6% (inactive) | 104% (inactive) and 93.8% (inactive) | 97.7% (inactive) and 81% (inactive) | 95.5% (inactive) | 104% (inactive) and 92.4% (inactive) | 98.4% (inactive) | 84.1% (inactive) and 77.2% (inactive) | 53.7% (inactive) and 50.5% (inactive) | 46.3% (inactive) and 48.5% (inactive)
4 | Clc1ccc(SSc2ccc(Cl)cc2)cc1 | 98.8% (inactive) and 92.4% (inactive) | 98.1% (inactive) and 98.2% (inactive) | 74.4% (inactive) and 67% (inactive) | 93.7% (inactive) and 89.2% (inactive) | 93.4% (inactive) and 61% (inactive) | 87.3% (inactive) and 46.5% (inactive) | 105% (inactive) and 73.3% (inactive) | 96.9% (inactive) and 95.8% (inactive) | 97.6% (inactive) and 7.12% (active) | 96.9% (inactive) and 103% (inactive) | 101% (inactive) and 111% (inactive) | 103% (inactive) and 68.6% (inactive) | 97.5% (inactive) and 42.4% (inactive) | 85% (inactive) and 46.7% (inactive) | 88% (inactive) and 106% (inactive) | 99.4% (inactive) and 99.7% (inactive) | 95.8% (inactive) and 94.5% (inactive) | 87.9% (inactive) and 74.6% (inactive) | 97.9% (inactive) | 98.6% (inactive)
5 | CC1=NN(c2ccccc2)C(=O)C1C(=O)c1ccccc1 (centres undefined) | 108% (inactive) | 107% (inactive) | 103% (inactive) | 95.1% (inactive) | 94.4% (inactive) | 87.9% (inactive) | 99.1% (inactive) | 99.2% (inactive) | 96.9% (inactive) | 101% (inactive) | 96.6% (inactive) | 95% (inactive) | 108% (inactive) | 90.6% (inactive) | 107% (inactive) | 99.4% (inactive) | 95.9% (inactive) | 92.4% (inactive) | 88.4% (inactive) | –
6 | Cc1cc(O)c(C(C)C)cc1N | 101% (inactive) and 104% (inactive) | 101% (inactive) and 116% (inactive) | 79% (inactive) and 97% (inactive) | 117% (inactive) | 104% (inactive) and 103% (inactive) | 106% (inactive) and 98.4% (inactive) | 106% (inactive) and 98.9% (inactive) | 97.5% (inactive) and 111% (inactive) | 98.1% (inactive) and 94.7% (inactive) | 113% (inactive) and 111% (inactive) | 113% (inactive) and 119% (inactive) | 95% (inactive) and 104% (inactive) | 114% (inactive) | 78% (inactive) and 95.5% (inactive) | 123% (inactive) and 117% (inactive) | 93.3% (inactive) and 100% (inactive) | 107% (inactive) and 97.4% (inactive) | 92.3% (inactive) and 89.7% (inactive) | 105% (inactive) and 88.4% (inactive) | 95.2% (inactive) and 103% (inactive)
7 | CC12CCC(CC1)C(C)(C)O2 | 97.2% (inactive) | 95.1% (inactive) | 74% (inactive) | 103% (inactive) | 103% (inactive) | 99.7% (inactive) | 102% (inactive) | 103% (inactive) | 97.4% (inactive) | 114% (inactive) | 90.7% (inactive) | 97.6% (inactive) | 103% (inactive) | 87.4% (inactive) | 93.8% (inactive) | 104% (inactive) | 91.4% (inactive) | 92.7% (inactive) | 92.4% (inactive) | 103% (inactive)
8 | COc1ccc(S(=O)(=O)N2CCOCC2)cc1NC(=O)c1[nH]c(C)c2c1CCCCC2=O | 104% (inactive) and 26.9% (inactive) | 112% (inactive) and 31.7% (inactive) | 101% (inactive) and 7.61% (active) | 98.7% (inactive) and 64.1% (inactive) | 97.9% (inactive) and 63.2% (inactive) | 46.4% (inactive) | 97.8% (inactive) and 70.9% (inactive) | 98.2% (inactive) and 33.3% (inactive) | 98.6% (inactive) and 23.5% (inactive) | 101% (inactive) and 62.5% (inactive) | 105% (inactive) and 67.5% (inactive) | 103% (inactive) and 54% (inactive) | 98.3% (inactive) and 64.4% (inactive) | 90.5% (inactive) and 32% (inactive) | 103% (inactive) and 28.5% (inactive) | 107% (inactive) and 50.6% (inactive) | 96.6% (inactive) and 15.7% (inactive) | 93.5% (inactive) and -15.8% (active) | 111% (inactive) and 58.9% (inactive) | 104% (inactive) and 65.9% (inactive)
9 | COc1ccc2nc(Cl)cc(C)c2c1 | 99.2% (inactive) and 101% (inactive) | 101% (inactive) and 105% (inactive) | 99.2% (inactive) and 98.3% (inactive) | 98.1% (inactive) and 111% (inactive) | 98.9% (inactive) and 108% (inactive) | 99.2% (inactive) and 82.3% (inactive) | 98.8% (inactive) and 120% (inactive) | 94.4% (inactive) and 95.2% (inactive) | 105% (inactive) and 113% (inactive) | 104% (inactive) and 118% (inactive) | 99.6% (inactive) | 80.4% (inactive) and 97.6% (inactive) | 107% (inactive) and 103% (inactive) | 84.9% (inactive) and 107% (inactive) | 73.7% (inactive) and 78.9% (inactive) | 105% (inactive) and 118% (inactive) | 85.6% (inactive) | 86% (inactive) and 83.4% (inactive) | 100% (inactive) and 88.9% (inactive) | 100% (inactive) and 76.5% (inactive)
